Test results as given in PMC10726135, “HNF4α isoforms regulate the circadian balance between carbohydrate and lipid metabolism in the liver”.
Whole data set: some 18,000 sequences, median “log2 normalized intensity” near 0.36, cut for the highest 2% near 7.3. The full list was thinned out, with the highest values kept by preference.

These sequences were tested against T1, HNF4alpha8 (COS-7 nuclear extract) (Homo sapiens, UniProt P41235-5 1-452) (assay: protein-binding microarray; COS-7 nuclear extract on double-stranded Agilent 4x180k PBM; binding buffer, salt, pH and temperature not given in the material; high values mean tight binding). Settings: chain copies: 2; label: 3' end of strand 1 on the slide; dsDNA, one strand shown.
T1 sequence: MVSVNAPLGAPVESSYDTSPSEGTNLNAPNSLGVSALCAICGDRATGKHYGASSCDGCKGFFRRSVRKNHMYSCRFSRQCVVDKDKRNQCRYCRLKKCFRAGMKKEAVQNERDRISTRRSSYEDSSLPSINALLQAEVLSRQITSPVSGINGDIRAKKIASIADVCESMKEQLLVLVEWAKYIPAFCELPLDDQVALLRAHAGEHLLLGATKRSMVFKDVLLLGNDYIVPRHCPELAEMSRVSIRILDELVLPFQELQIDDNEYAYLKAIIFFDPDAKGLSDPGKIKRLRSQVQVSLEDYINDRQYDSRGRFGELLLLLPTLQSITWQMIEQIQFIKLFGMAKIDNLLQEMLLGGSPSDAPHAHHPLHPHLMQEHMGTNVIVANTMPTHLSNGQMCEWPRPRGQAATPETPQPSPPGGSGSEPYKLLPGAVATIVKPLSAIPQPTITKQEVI
Outline: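 COS-7 cells were transiently transfected by CaPO4 with an expression vector for a human HNF4α isoform, and nuclear extracts were prepared from them. The extracts were applied to a custom Agilent SurePrint G3 4x180k array of double-stranded ~60-nt oligonucleotides, with ~44,000 test sequences spotted in quadruplicate. An Agilent G2565CA scanner imaged bound HNF4α at 2-µm resolution. Binding signal is the background-corrected, normalized gProcessedSignal from Agilent software.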
“GGTGATGTGAACCTCGATCCCTGGCTAAGGGCCTAGGGAGATTAGAGTATCGGTCGA” gave a binding signal of 2.38 log2 normalized intensity. Sequence “GTGACTACCTGGTTAAAAGGACAACCTTCGGCCTAGGGAGATTAGAGTATCGGTCGA” has a binding signal of -0.397 log2 normalized intensity. Work on “ATTCTCTTATCTACTTTAAGATTTGACCCTGCCTAGGGAGATTAGAGTATCGGTCGA” yielded a binding signal of 5.76 log2 normalized intensity. With “CGGACTTTGTCCTTTGATTTTTTAAAGTAAGCCTAGGGAGATTAGAGTATCGGTCGA” the binding signal was 5.37 log2 normalized intensity. Work on “TTTTGAATGACAGTGTCAGGACCTTGCTCCGCCTAGGGAGATTAGAGTATCGGTCGA” yielded a binding signal of 2.73 log2 normalized intensity. Work on “ATGGACTTTGAAGGAGATTCCTGTGTCAGCGCCTAGGGAGATTAGAGTATCGGTCGA” yielded a binding signal of 1.23 log2 normalized intensity. In the case of “GTAATGACATGCAGTATGGGGACTTTGGACGCCTAGGGAGATTAGAGTATCGGTCGA”, the binding signal is reported as 7.1 log2 normalized intensity. In the case of “TTGATCCAGGATCCTTCTTGACCAGGCAAGGCCTAGGGAGATTAGAGTATCGGTCGA”, the binding signal is reported as 0.747 log2 normalized intensity. Sequence “ATGGGATGACCTTTGAGCAATAGGAAATGGGCCTAGGGAGATTAGAGTATCGGTCGA” has a binding signal of 4.79 log2 normalized intensity. Work on “AAAATACCTGGAAGTATTTATTGAGCACACGCCTAGGGAGATTAGAGTATCGGTCGA” yielded a binding signal of -0.121 log2 normalized intensity. “CGACCTTTGCTCCCGACTCTGAGGCTCCATGCCTAGGGAGATTAGAGTATCGGTCGA” showed a binding signal of 5.96 log2 normalized intensity. With “CTAAGCAGCGAAGCTGTGTCAGGCATTGTAGCCTAGGGAGATTAGAGTATCGGTCGA” the binding signal was -0.633 log2 normalized intensity. Work on “TAATCAGAGCAGGAATTCTGATCTTTGACCGCCTAGGGAGATTAGAGTATCGGTCGA” yielded a binding signal of 7.96 log2 normalized intensity. For “CTGCAGTGTGACCTTTGCCTTCTTGACATCGCCTAGGGAGATTAGAGTATCGGTCGA”, the binding signal was 6.8 log2 normalized intensity. “AATACTTGCCTAAGGTCAATGTCCTTTTTCGCCTAGGGAGATTAGAGTATCGGTCGA” showed a binding signal of 4.53 log2 normalized intensity. With “AGAGGGGGTTTGTTTTTTGCCCTTTGTACCGCCTAGGGAGATTAGAGTATCGGTCGA” the binding signal was 8.63 log2 normalized intensity. “GGCAGGCTTCGAAAAATGGGTCTGGGATGTGCCTAGGGAGATTAGAGTATCGGTCGA” was tested, and the binding signal was 0.36 log2 normalized intensity. “CAGGGTGGGGTCTCGCTGCTTCGGCCTTTGGCCTAGGGAGATTAGAGTATCGGTCGA” showed a binding signal of 1.11 log2 normalized intensity. “ATGCTAAAGTCTACATTCTAGATGACCCCTGCCTAGGGAGATTAGAGTATCGGTCGA” gave a binding signal of 6.17 log2 normalized intensity. Sequence “CACCCAGAACTTTGACCGTTTGATTATTTGGCCTAGGGAGATTAGAGTATCGGTCGA” has a binding signal of 2.96 log2 normalized intensity. “AAATACCCTCTTTAGGGTAGCCTGGGTTAAGCCTAGGGAGATTAGAGTATCGGTCGA” gave a binding signal of 0.844 log2 normalized intensity. In the case of “GAATTTTGGACAAGGTAACCCCCAACATTCGCCTAGGGAGATTAGAGTATCGGTCGA”, the binding signal is reported as 3.79 log2 normalized intensity. With “CATTTTTCTCTCTTGGACTCTTGGACTCCCGCCTAGGGAGATTAGAGTATCGGTCGA” the binding signal was 7.67 log2 normalized intensity. “TCTACACTGCTTACCCTGCAGTGTGACCTTGCCTAGGGAGATTAGAGTATCGGTCGA” showed a binding signal of 4.68 log2 normalized intensity. “GTAGTGGGGAGGGCATGGACTTTGGAATTAGCCTAGGGAGATTAGAGTATCGGTCGA” was tested, and the binding signal was 8.06 log2 normalized intensity. With “CCCAAGATGGATTGGGTCCACACATTCCTAGCCTAGGGAGATTAGAGTATCGGTCGA” the binding signal was 0.829 log2 normalized intensity. “TGTGGGTTCAAATCCATTCAGCAGCGTGTAGCCTAGGGAGATTAGAGTATCGGTCGA” showed a binding signal of -0.128 log2 normalized intensity. “CTGAAGAATTTGGACTTTGCACTAAAAGCCGCCTAGGGAGATTAGAGTATCGGTCGA” was tested, and the binding signal was 7.57 log2 normalized intensity. Work on “GATCAAGAGGAAGATCTTTTTGATGACTTTGCCTAGGGAGATTAGAGTATCGGTCGA” yielded a binding signal of 0.895 log2 normalized intensity. Sequence “TTGTTTAGGTACAAAGTCCATTGGAAGCCAGCCTAGGGAGATTAGAGTATCGGTCGA” has a binding signal of 6.42 log2 normalized intensity. “TTAGCTATCAGTGTTGACCTCTGGACCTCAGCCTAGGGAGATTAGAGTATCGGTCGA” was tested, and the binding signal was 7.79 log2 normalized intensity. Sequence “TTGAAAGTTTGGTGGACTTTGGCCGTGAAGGCCTAGGGAGATTAGAGTATCGGTCGA” has a binding signal of 7.64 log2 normalized intensity. With “TTAATACTTTGGAACTCAGTTAATGTACAGGCCTAGGGAGATTAGAGTATCGGTCGA” the binding signal was 1.59 log2 normalized intensity. For “CAGAGCTGTCGTCCCAGGGCAAAGGTCACCGCCTAGGGAGATTAGAGTATCGGTCGA”, the binding signal was 8.47 log2 normalized intensity. With “TGCAGTTTCCCTATTCTCAGTGATATAAAAGCCTAGGGAGATTAGAGTATCGGTCGA” the binding signal was 0.942 log2 normalized intensity. For “TCTGACCAGGCTGATTTAGCTATTTGACCTGCCTAGGGAGATTAGAGTATCGGTCGA”, the binding signal was 4.7 log2 normalized intensity. “CCACTCTTTTTTAGACTTTGACCTCCATATGCCTAGGGAGATTAGAGTATCGGTCGA” showed a binding signal of 8.93 log2 normalized intensity. In the case of “CTATGACCTTTCACCTTTTAGCTTGGCATGGCCTAGGGAGATTAGAGTATCGGTCGA”, the binding signal is reported as 5.08 log2 normalized intensity. For “CCATACCTCTTGCGTGTTATCTATGGAACAGCCTAGGGAGATTAGAGTATCGGTCGA”, the binding signal was 1.67 log2 normalized intensity. For “TTCTTTTTTTTTTTTTTTTTTTTTTGAGATGCCTAGGGAGATTAGAGTATCGGTCGA”, the binding signal was 3.08 log2 normalized intensity. Sequence “TCAGTTTCATTGCACTTTGCCCTCTCTTCAGCCTAGGGAGATTAGAGTATCGGTCGA” has a binding signal of 7.35 log2 normalized intensity. In the case of “GTGCTGGTACATAGCAGGGGTTAGGTAAACGCCTAGGGAGATTAGAGTATCGGTCGA”, the binding signal is reported as -0.36 log2 normalized intensity. In the case of “GTGGAATTTGTGCTTATTTCCCATCAAGGAGCCTAGGGAGATTAGAGTATCGGTCGA”, the binding signal is reported as 0.292 log2 normalized intensity. For “AGATTCGGTGAGGGATTGTTTAGGTACAAAGCCTAGGGAGATTAGAGTATCGGTCGA”, the binding signal was 1.25 log2 normalized intensity. For “GCAGTTTTTGATCAAGGAGGACTTTGGAATGCCTAGGGAGATTAGAGTATCGGTCGA”, the binding signal was 7.54 log2 normalized intensity.
